mcGAS inh: mouse cGAS inhibition by luminescence; AID 1259399; recombinant cGAS, Kinase-Glo ATP depletion luminescence; Q8C6L5; inhibition, % at 12.5 µM; actives 0.15% (n = 160,000);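 also: 0% = negative control wells and 100% = reference inhibitor with no enzyme activity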
Target sequence (Q8C6L5 whole entry, looked up): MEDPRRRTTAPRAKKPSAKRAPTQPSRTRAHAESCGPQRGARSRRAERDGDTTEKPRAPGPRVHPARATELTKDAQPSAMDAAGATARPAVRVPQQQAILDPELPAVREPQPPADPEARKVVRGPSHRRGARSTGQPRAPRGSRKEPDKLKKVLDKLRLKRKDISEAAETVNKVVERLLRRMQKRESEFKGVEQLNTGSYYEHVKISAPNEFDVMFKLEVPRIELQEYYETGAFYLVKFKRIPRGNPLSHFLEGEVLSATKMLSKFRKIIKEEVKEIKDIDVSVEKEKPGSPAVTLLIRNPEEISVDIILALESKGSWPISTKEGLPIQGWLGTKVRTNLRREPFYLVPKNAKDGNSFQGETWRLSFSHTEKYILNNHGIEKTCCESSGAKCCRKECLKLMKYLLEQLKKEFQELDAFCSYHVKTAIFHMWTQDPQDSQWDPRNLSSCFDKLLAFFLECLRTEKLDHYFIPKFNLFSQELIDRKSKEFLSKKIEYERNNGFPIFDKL
NPYLR7 ag: activates Aedes aegypti NPYLR7 receptor; HEK293T NPYLR7/Galpha15, GCaMP6s calcium fluorescence; activation, % at 10 µM; actives 0.15% (n = 270,000); AID 1259423; in the data active = activation above about 40%;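 also: 0% = vehicle and 100% = reference agonist at the receptor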
hcGAS inh: human cGAS inhibition; actives 0.081% (n = 290,000); Q8N884; recombinant h-cGAS, ATP depletion, Kinase-Glo luminescence; AID 1259398; inhibition, % at 12.5 µM;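 also: 0% = vehicle reaction and 100% = reaction without DNA for no activity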
The depositor's hits bear a star; ! = not confirmed by another sample. A selection: hits, their analogues and other compounds. The true share with any hit is near 0.3%. Rule as the data show it, unless noted: active = inhibition above about 40%; inactive = the rest.

For CCCCOc1ccc(C(=O)N2CCN(C(=O)CCCCSc3nnc(-c4ccco4)n3-c3ccc(OC)cc3)CC2C)cc1 (centres undefined) the results were mcGAS inh -6, NPYLR7 ag -2 and hcGAS inh -17.
Screening Cc1ccc(S(=O)(=O)Nc2cc(Cl)ccc2F)cc1C returned mcGAS inh -2, NPYLR7 ag 3 and hcGAS inh 8.
For O=C(/C=C/c1ccccc1)c1ccc(O)cc1O the results were mcGAS inh 85*, NPYLR7 ag 17 and hcGAS inh 6.
For N#Cc1c(SCc2ccccc2C(F)(F)F)sc2c(O)cc(=O)[nH]c12 the results were mcGAS inh 63*, NPYLR7 ag -1 and hcGAS inh 6.
`Oc1cc(O)c2c(c1)O[C@H](c1ccc(O)c(O)c1)[C@H](O)C2` gave NPYLR7 ag -19 and hcGAS inh 19.
For CS(=O)(=O)c1ccc(-c2cccc3c2OC(CNC(=O)c2cc[n+]([O-])cc2)C3)cc1 (centres undefined) the results were mcGAS inh -10, NPYLR7 ag 76* and hcGAS inh -6.
For O=C(O[C@@H]1Cc2c(O)cc(O)cc2O[C@@H]1c1ccc(O)c(O)c1)c1cc(O)c(O)c(O)c1 the results were NPYLR7 ag -5 and hcGAS inh 49*.
`Cc1[nH]c2c(c1C(=O)O)C(=O)CC(c1ccco1)C2` (centres undefined) gave NPYLR7 ag -4 and hcGAS inh -8.
`CCN(CC)c1ccc2cc(C(N)=O)c(=NCc3ccccc3)oc2c1` gave NPYLR7 ag -3 and hcGAS inh 1.
COc1cccc(CNC(=O)c2ccc(-c3cc(-c4cccc(C(F)(F)F)c4)n[nH]3)cc2)c1 was read as mcGAS inh 104*, NPYLR7 ag -7 and hcGAS inh -1.
`COc1cc(C2CN(C(=O)CC(C)(C)C)CC2C(=O)NCC(C)C)cc(OC)c1OC` (centres undefined) gave NPYLR7 ag 7 and hcGAS inh 1.
CC(C)OC(=O)C(C(=O)C(F)(F)F)c1cc(NS(=O)(=O)c2ccc(Cl)cc2)ccc1O (centres undefined) was read as NPYLR7 ag 44* and hcGAS inh -7.
Screening Cc1cnc(C(=O)OCC(=O)C(C#N)c2nc(C)cs2)cn1 (centres undefined) returned NPYLR7 ag 1 and hcGAS inh -7.
CCOc1cc(C(=O)OCc2nnc(-c3ccccc3)o2)cc(OCC)c1OCC was read as NPYLR7 ag 0 and hcGAS inh -11.
For COc1ccc(-c2cc3c(cn2)nc(NCc2ccccc2)n3C)c(C)c1 the results were mcGAS inh -5, NPYLR7 ag -2 and hcGAS inh -2.
`Cc1nnc(NC(=O)N2CCCN(c3ccccc3C)CC2)s1` gave mcGAS inh -3, NPYLR7 ag 2 and hcGAS inh 1.
`CC(NC(=O)Cn1cnc2c(cnn2C)c1=O)c1ccc2ccccc2c1` (centres undefined) gave NPYLR7 ag 0 and hcGAS inh -5.
COc1ccccc1C1c2cccn2CCCN1Cc1ccccc1[N+](=O)[O-] (centres undefined) was read as mcGAS inh -5, NPYLR7 ag 7 and hcGAS inh 81*.
`COc1ccc(C)cc1-n1c(Cn2ccnc2)nnc1SCC(=O)O` gave NPYLR7 ag 13 and hcGAS inh -4.
CCOCCCN1COc2ccc3c(c2C1)O/C(=C\c1ccc(OC)cc1)C3=O was read as mcGAS inh -8, NPYLR7 ag 42 and hcGAS inh -6.
Screening CCc1ccc2oc(-c3ccc(NC(=O)c4ccc([N+](=O)[O-])c(C)c4)cc3)nc2c1 returned NPYLR7 ag -9 and hcGAS inh 6.
Screening Cc1nonc1NC(=O)CN1CCOc2ccc(Cl)cc21 returned NPYLR7 ag -3 and hcGAS inh 0.
`O=C1NC(=S)N/C1=C\c1cc(Br)c(O)c(Br)c1` gave mcGAS inh 9, NPYLR7 ag 27 and hcGAS inh 15.
For O=C(O)C1=CC(=C(c2ccc(O)c(C(=O)O)c2)c2ccc(O)c(C(=O)O)c2)C=CC1=O the results were mcGAS inh 106*, NPYLR7 ag -3 and hcGAS inh 80*.
O=c1[nH]c2ccccc2nc1/C=C/c1cccc([N+](=O)[O-])c1 was read as NPYLR7 ag -6 and hcGAS inh -6.
`CCOC(=O)c1c(-c2ccccc2)csc1N=Cc1nc(-c2ccccc2)oc1O` gave mcGAS inh -8, NPYLR7 ag 97* and hcGAS inh -6.
For Cc1nc2ccc(Cl)cc2cc1C(=O)N1CCCC(C(=O)NC2CC2)C1 (centres undefined) the results were NPYLR7 ag -19 and hcGAS inh -5.
`O=C(C1CCCN(c2nc3nonc3nc2N2CCCCCC2)C1)N1CCOCC1` (centres undefined) gave NPYLR7 ag 7 and hcGAS inh 6.
CC(C)NCC(O)c1ccc(O)c(O)c1 (centres undefined) was read as mcGAS inh -4, NPYLR7 ag 15 and hcGAS inh -1.
O=C1CC(c2cccc(F)c2)N(CCCc2ccccc2)CCN1 (centres undefined) was read as NPYLR7 ag 12 and hcGAS inh -4.
`Nc1cccc(NC(=O)c2cccc(S(=O)(=O)Nc3cccc(N)c3)c2)c1` gave mcGAS inh -4, NPYLR7 ag 12 and hcGAS inh -3.
`CCCCN1CCC(COC(=O)c2cc(Cl)c(N)c3c2OCCO3)CC1` gave mcGAS inh 91*, NPYLR7 ag -2 and hcGAS inh -1.
For CC(=O)N1CCc2cc(NC(=O)Cc3ccc(NS(=O)(=O)c4ccc(F)cc4)cc3)ccc21 the results were mcGAS inh -6, NPYLR7 ag 3 and hcGAS inh -7.
Cc1cc(O)c(CN2CCN(C)CC2)c2c1C(=O)/C(=C/c1cc3ccccc3o1)O2 was read as mcGAS inh -9, NPYLR7 ag 8 and hcGAS inh -8.
Screening CN1CCN(c2cc(Cl)nc(SCc3ccc(C(=O)NCCN4CCCC4)cc3)n2)CC1 returned mcGAS inh 8, NPYLR7 ag 12 and hcGAS inh 69*.
`Nc1nc(Nc2ccccc2)nc2c1ncn2[C@@H]1O[C@H](CO)[C@H](O)C1O` (some centres undefined) gave mcGAS inh -6, NPYLR7 ag 0 and hcGAS inh 0.
Screening CCOC(=O)Cc1cc(=O)n2[nH]cc(-c3cccc(Br)c3)c2n1 returned NPYLR7 ag -6 and hcGAS inh 63*.
Screening CCOc1ccc(CCC(=O)NC(C)(C)C(C)(C)C(=O)OC)cc1 returned NPYLR7 ag 3 and hcGAS inh -8.
For O=C1/C(=C/c2cccc(F)c2)Oc2c1ccc(O)c2CN1CCN(CCO)CC1 the results were mcGAS inh 2, NPYLR7 ag 57* and hcGAS inh 9.
For CC1CC(NC(=O)c2cccc(F)c2F)CCN1Cc1ccccc1 (centres undefined) the results were mcGAS inh -4, NPYLR7 ag 8 and hcGAS inh -13.
Screening COc1ccc(Br)cc1/C=C1/SC(=S)N(CC(=O)O)C1=O returned NPYLR7 ag -1 and hcGAS inh -1.

Screening results (PubChem)
